# This is a sample that favours compounds with a hit; in the whole collection about 0.64% have one here.
# PKM2 act: increases activity of human pyruvate kinase M2; purified PKM2, Kinase-Glo ATP luminescence, activation; response scale: 0% is enzyme alone, no compound; Potency, µM (top dose mostly 57.5 µM), usual class: activators; 260,000 tested, 0.34% active; AID 1631; further: nearly all actives have a fitted effect of over 55% in size
# Target sequence (P14618 whole entry, looked up): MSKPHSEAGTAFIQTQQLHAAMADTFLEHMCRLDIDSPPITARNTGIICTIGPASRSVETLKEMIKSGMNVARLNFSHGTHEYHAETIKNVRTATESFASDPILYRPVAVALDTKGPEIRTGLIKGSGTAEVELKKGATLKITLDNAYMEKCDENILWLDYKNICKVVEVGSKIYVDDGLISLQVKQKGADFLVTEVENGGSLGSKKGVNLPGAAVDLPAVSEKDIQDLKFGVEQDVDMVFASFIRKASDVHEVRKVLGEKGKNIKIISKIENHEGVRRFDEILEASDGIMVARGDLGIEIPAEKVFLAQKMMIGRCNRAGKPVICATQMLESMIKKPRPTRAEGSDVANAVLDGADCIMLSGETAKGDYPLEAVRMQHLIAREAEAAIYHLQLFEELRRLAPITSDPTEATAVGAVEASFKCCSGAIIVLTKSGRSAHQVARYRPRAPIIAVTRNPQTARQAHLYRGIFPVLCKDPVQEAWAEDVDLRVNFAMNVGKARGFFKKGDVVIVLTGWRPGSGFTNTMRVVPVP
#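 hPK-M2, >95% pure; 0.1 mM ADP / 0.5 mM PEP final; imidazole pH7.2 buffer w/ 7 mM MgCl2, 50 mM KCl; 1 h RT; Kinase-Glo lum. Intermediate enzyme activity for dual inhibitor/activator qHTS.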
# EPAC2 agonist: agonists of human EPAC2 (RAPGEF4); Potency, µM (top dose mostly 154 µM), most hits filed as activators; AID 720711; 360,000 tested, 0.079% active; EPAC2 activation, biochemical qHTS; response scale: 100% = 6.5 mM cAMP response; Q8WZA2; further: nearly all actives have a fitted effect of over 50% in size
#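 Readout is BODIPY fluorescence (480 nm excitation, 540 nm emission), which falls as labeled GDP is exchanged off Rap1B. EPAC2 at 100 nM acted on 250 nM RAP1B-BODIPY-GDP with 50 uM GDP present.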
# EPAC1 antag: blocks human EPAC1 exchange factor; 360,000 tested, 0.14% active; EPAC1 GEF assay, Rap1b-BODIPY-GDP exchange fluorescence; AID 720709; O95398; Potency, µM (doses to about 115 µM), hits mostly inhibitors; further: nearly all actives have a fitted effect of over 50% in size
# EPAC2 antag: EPAC2 (human) antagonism. Q8WZA2. EPAC2 GEF exchange of Rap1B-BODIPY-GDP, fluorescence. Potency, µM (series often up to 114 µM), actives largely listed as inhibitors. 360,000 tested, 0.18% active. AID 720708; further: nearly all actives have a fitted effect of over 45% in size
# IL-2 act: activators of IL-2. IL-2 activation reporter assay, cell-based qHTS; stimulated with anti-CD3/CD4/CD28 beads; in transgenic mouse T cells. activation, % (series mostly up to about 46 µM). 360,000 tested, 0.065% active; in the data active means activation above about 50%; inconclusive means mostly about 30% to 49%
#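 Unstimulated transgenic mouse T cells preincubated 60 min with compound, then stimulated with anti-CD3/anti-CD4-coated beads plus anti-CD28 for 18 h at 37 degrees C. IL-2 response read as EGFP and DsRed fluorescence by plate cytometry.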
# EPAC1 agonist: EPAC1 (human) agonism; O95398; EPAC1 agonist qHTS, biochemical assay; response scale: 100% = response to 6.5 mM cAMP; Potency, µM (titrated, usually from 154 µM), hits mostly activators; 360,000 tested, 0.073% active; AID 720707; further: nearly all actives have a fitted effect of over 60% in size
#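 Nucleotide exchange by EPAC1 (100 nM) on Rap1B–BODIPY-GDP (250 nM) in the presence of 50 uM GDP is tracked fluorescently at 480/540 nm over 30 min. Signals are normalized to a 6.5 mM cAMP control.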
# HeLa viability: counter-screen for pyruvate kinase M2 activators: HeLa cytotoxicity. shares compounds with PKM2 act. HeLa viability, CellTiter-Glo ATP luminescence, 24 h. activity change, negative = cytotoxicity, % at 57.5 µM. 230 tested, under 10 active. AID 1898
# Hits are given with their value; n = inactive; u = inconclusive; x = no result shown; [ ] = remark or other dose. Unless noted, the call rests on the fitted dose curve; in most records, active means well fitted curve in the direction sought with a large enough effect; inconclusive means small, poorly fitted or top-dose-only effect, or another doubt; inactive means no such curve, though single readings can be large; an effect the other way counts as inactive or inconclusive.
SMILES,PKM2 act,EPAC2 agonist,EPAC1 antag,EPAC2 antag,IL-2 act,EPAC1 agonist,HeLa viability
CC(O)c1cc2c(s1)c1cnn(Cc3ccccc3F)c(=O)c1n2C (configuration not stated),x,n,n,n,n,n,n
COc1cc2c(c(OC)c1O)C(=O)CO2,n,n,n,n,n,n,x
O=c1c2ccccc2sn1-c1ccc(S(=O)(=O)N2CCCC2)cc1,1.4µM,n,n,n,n,n,n
CCOC(=O)C1=C(C)N=c2s/c(=C\c3ccc(C(=O)O)cc3)c(=O)n2C1c1ccc(OC)cc1OC (configuration not stated),x,n,u,u,n,n,x
COc1cccc(CNC(=O)CCC2CCCN(C(=O)c3cc(C)on3)C2)c1 (configuration not stated),n,n,n,n,n,n,x
COc1cc(/C=C2\SC(=S)NC2=O)ccc1OS(=O)(=O)c1ccccc1,n,x,x,x,x,x,x
Cc1ccc(NC(=O)CSC2=C(C#N)C(c3ccco3)C3=C(CCCC3=O)N2)cc1 (configuration not stated),4.5µM,n,n,n,n,n,n
COc1cccc(CNC(=O)CCC2CCCN(C(=O)c3cc(C4CC4)[nH]n3)C2)c1 (configuration not stated),3.5µM,n,n,n,n,n,n
O=C(Cn1cncn1)N/N=C/c1cccnc1,n,n,n,n,n,n,x
O=C(CSc1ccc2ccccc2c1)NCCc1ccc(O)c(O)c1,2.8µM,n,n,n,n,n,n
Cc1ccc(-c2nc3ccccn3c2Nc2ccccc2)o1,2.2µM,n,n,n,n,n,n
O=S(=O)(NCCCCNS(=O)(=O)c1c(F)cccc1F)c1ccc2c(c1)OCCO2,x,n,n,n,n,n,n
Cc1cc(C)c2c(N)c(C(=O)c3cccc(Cl)c3)sc2n1,n,n,n,n,n,n,x
O=S(=O)(NCCNS(=O)(=O)c1c(F)cccc1F)c1ccc2c(c1)OCCO2,x,n,n,n,n,n,n
O=C(CCCn1c(=S)[nH]c2cc3c(cc2c1=O)OCO3)NC1CC1,2.8µM,n,n,n,n,n,n
O=S(=O)(c1cccs1)N1CCN(S(=O)(=O)c2cccs2)CC1,0.4µM,n,n,n,n,n,n
N=C1CCCC1C(=S)SCCC(N)=O (configuration not stated),x,n,n,n,n,n,x
CC(=O)Nc1ccc(-c2ccnc3c2CC(C)(C(=O)Nc2cccc(OC(F)(F)F)c2)O3)cc1 (configuration not stated),x,n,n,n,n,n,x
Cc1ccccc1OCC(=O)N=Nc1c(O)n(C)c2ccccc12,n,n,n,n,n,n,x
COc1ccc(-c2c(C#N)c(N)nc3sc(C(=O)c4ccccc4)c(N)c23)cc1,n,n,n,n,n,n,x
CCN(CC)C(=O)C1=C(C)N(Cc2ccccc2)C(=O)C(CC(=O)NCc2cccs2)C1 (configuration not stated),x,n,n,n,n,n,x
CC(=O)N(c1ccccc1)C1SC(=O)N(c2ccccc2)C1=O (configuration not stated),0.56µM,n,n,n,n,n,n
O=C(CSc1ccccc1F)NCC(c1ccco1)N1CCCCC1 (configuration not stated),x,n,n,n,n,n,x
CCOC(=O)c1cc(-c2ccc(/C=N\n3cnnc3)o2)ccc1Cl,n,n[15.6 µM],n,n,n,n,x
Cc1ccc(C)c(NC(=O)C2CC(O)CN2C(=O)Oc2ccccc2)c1 (configuration not stated),n,n,n,n,n,n,x
SMILES,PKM2 act,EPAC2 agonist,EPAC1 antag,EPAC2 antag,IL-2 act,EPAC1 agonist,HeLa viability
COc1ccc([C@]23Cc4cc(C#N)ccc4C(O2)C2=C(CC4(CCCCC4)OC2=O)O3)cc1,n[11.5 µM],x,x,x,x,x,x
C/C=C\C=C/C(=O)Nc1cccc(C2=NOC3(C2)C[C@@H](C(N)=O)N(C(=O)c2ccc(Cl)cc2)C3)c1 (some centres not stated),u,n,n,n,n,n,x
NS(=O)(=O)c1ccc2c(c1)oc(=O)c1cc(S(N)(=O)=O)ccc12,0.35µM,n,n,n,n,n,n
C/C=C/C=C\C(=O)Nc1cccc(C2=NOC3(C2)C[C@@H](C(N)=O)N(C(=O)/C(C)=C/C)C3)c1 (some centres not stated),u,n,n,n,n,n,x
NC(=O)CC(NC(=O)Cc1ccc(Cl)cc1)c1ccc(NCCc2ccccc2F)c([N+](=O)[O-])c1 (configuration not stated),4µM,n,n,n,n,n,n
Cn1c2ccsc2c2cnn(Cc3ccccc3F)c(=O)c21,x,x,x,x,x,x,n
CC1(Cc2cc(Cl)ccc2C(F)(F)F)C(=O)Nc2cc(-c3ccccc3Cl)ccc21 (configuration not stated),x,n,n,n,n,n,x
